This excerpt belongs to a sample that is enriched for the strongest signals.
Key:
Experiment in all cases: glycan array binding signal (z-score within array); higher = stronger binding
Conditions in all cases: glycan notation: IUPAC condensed, linker removed
[1] = molecular target: Fuc(a1-2)Gal(b1-3)GlcNAc(b1-2)Man(a1-3)[Fuc(a1-2)Gal(b1-3)GlcNAc(b1-2)Man(a1-6)]Man(b1-4)GlcNAc(b1-4)GlcNAc
Summary of the method: (§1)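 Arrays were curated from the Consortium for Functional Glycomics database, 3228 in total, and kept only where the protein sequence was available. Binding is expressed as a within-array Z-score. This score was averaged across arrays of the same protein sequence at different concentrations or buffers and across linkers, and negative values can be read as non-binding.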

[2] = molecular target: Fuc(a1-2)Gal(b1-3)GlcNAc(b1-3)[Gal(b1-4)[Fuc(a1-3)]GlcNAc(b1-6)]Gal(b1-4)Glc
Summary of the method: as §1

[3] = molecular target: Fuc(a1-2)Gal(b1-3)[Fuc(a1-4)]GlcNAc(b1-2)Man(a1-3)[Fuc(a1-2)Gal(b1-3)[Fuc(a1-4)]GlcNAc(b1-2)Man(a1-6)]Man(b1-4)GlcNAc(b1-4)GlcNAc
Summary of the method: as §1

Fuc(a1-2)Gal(b1-4)GlcNAc = molecular target: Fuc(a1-2)Gal(b1-4)GlcNAc
Summary of the method: as §1

Fuc(a1-2)Gal6S(b1-4)Glc = molecular target: Fuc(a1-2)Gal6S(b1-4)Glc
Summary of the method: as §1

Fuc(a1-2)[Gal(a1-3)]Gal = molecular target: Fuc(a1-2)[Gal(a1-3)]Gal
Summary of the method: as §1

[4] = molecular target: Fuc(a1-2)[Gal(a1-3)]Gal(b1-4)[Fuc(a1-3)]Glc
Summary of the method: as §1

[5] = molecular target: Fuc(a1-2)[GalNAc(a1-3)]Gal(b1-3)GalNAc(a1-3)[Fuc(a1-2)]Gal(b1-4)GlcNAc
Summary of the method: as §1

[6] = molecular target: Fuc(a1-2)[GalNAc(a1-3)]Gal(b1-3)GalNAc(b1-3)Gal(a1-4)Gal(b1-4)Glc
Summary of the method: as §1

[7] = molecular target: Fuc(a1-2)[GalNAc(a1-3)]Gal(b1-4)Glc
Summary of the method: as §1

[8] = molecular target: Fuc(a1-2)[GalNAc(a1-3)]Gal(b1-4)GlcNAc(b1-2)Man(a1-3)[Fuc(a1-2)[GalNAc(a1-3)]Gal(b1-4)GlcNAc(b1-2)Man(a1-6)]Man(b1-4)GlcNAc(b1-4)GlcNAc
Summary of the method: as §1

[9] = molecular target: Fuc(a1-2)[GalNAc(a1-3)]Gal(b1-4)GlcNAc(b1-3)Gal(b1-4)GlcNAc(b1-3)Gal(b1-4)GlcNAc
Summary of the method: as §1

[10] = molecular target: Fuc(a1-2)[GalNAc(a1-3)]Gal(b1-4)GlcNAc(b1-3)[Fuc(a1-2)[GalNAc(a1-3)]Gal(b1-4)GlcNAc(b1-6)]GalNAc
Summary of the method: as §1

[11] = molecular target: Fuc(a1-2)[GalNAc(a1-4)]Gal(b1-4)GlcNAc
Summary of the method: as §1

[12] = molecular target: Fuc(a1-3)[Gal(b1-4)]GlcNAc(b1-4)Gal(b1-4)[Fuc(a1-3)]GlcNAc(b1-4)Gal(b1-4)[Fuc(a1-3)]GlcNAc
Summary of the method: as §1

Gal(a1-4)GlcNAc = molecular target: Gal(a1-4)GlcNAc
Summary of the method: as §1

Gal(b1-2)Gal = molecular target: Gal(b1-2)Gal
Summary of the method: as §1

Gal(b1-3)GalNAc = molecular target: Gal(b1-3)GalNAc
Summary of the method: as §1

[13] = molecular target: Gal(b1-3)GlcNAc(b1-2)[Gal(b1-3)GlcNAc(b1-6)]Man(a1-6)[Gal(b1-3)GlcNAc(b1-2)Man(a1-3)]Man(b1-4)GlcNAc(b1-4)GlcNAc
Summary of the method: as §1

[14] = molecular target: Gal(b1-3)GlcNAc(b1-6)GalNAc
Summary of the method: as §1

[15] = molecular target: Gal(b1-3)[Neu5Ac(a2-6)]GalNAc
Summary of the method: as §1

Gal(b1-4)Glc = molecular target: Gal(b1-4)Glc
Summary of the method: as §1

[16] = molecular target: Gal(b1-4)GlcNAc(b1-2)Man(a1-3)[Gal(b1-4)GlcNAc(b1-2)Man(a1-6)]Man(b1-4)GlcNAc(b1-4)GlcNAc
Summary of the method: as §1

[17] = molecular target: Gal(b1-4)GlcNAc(b1-2)Man(a1-3)[GlcNAc(b1-4)][Gal(b1-4)GlcNAc(b1-2)Man(a1-6)]Man(b1-4)GlcNAc(b1-4)GlcNAc
Summary of the method: as §1

[18] = molecular target: Gal(b1-4)GlcNAc(b1-2)Man(a1-6)[GlcNAc(b1-2)Man(a1-3)]Man(b1-4)GlcNAc(b1-4)GlcNAc
Summary of the method: as §1

[19] = molecular target: Gal(b1-4)GlcNAc(b1-3)[Gal(b1-4)GlcNAc(b1-6)]Gal(b1-4)GlcNAc
Summary of the method: as §1

Gal3S(b1-4)GlcNAc = molecular target: Gal3S(b1-4)GlcNAc
Summary of the method: as §1

Gal4S(b1-4)GlcNAc = molecular target: Gal4S(b1-4)GlcNAc
Summary of the method: as §1

GalNAc(a1-3)Gal = molecular target: GalNAc(a1-3)Gal
Summary of the method: as §1

GalNAc(a1-3)GalNAc = molecular target: GalNAc(a1-3)GalNAc
Summary of the method: as §1

B1: HPAIIITrx (Helix pomatia), Q1KM18 (protein)
chain: MLFVTIISLGLLAIVHGQCALKTIAFSAAIDREQTFDANQVVIYDIVITNHGNAYDNSTGLFTAPVDGMYSFQLNLLTIKEKEGWLELVHNGQLKVSVYAKQDSTYDSSSNSVIIKMKEGDRVNVRAHKKSGLFGRDDELYNTFSGHFLSGL
B1 was tested, and the “glycan array binding signal (z-score)” value [1] was 3.03, the “glycan array binding signal (z-score)” value [2] was -0.143 and the “glycan array binding signal (z-score)” value [3] was 3.07. The “glycan array binding signal (z-score)” value (Fuc(a1-2)Gal(b1-4)GlcNAc) was -0.3, the “glycan array binding signal (z-score)” value (Fuc(a1-2)Gal6S(b1-4)Glc) was -0.211 and the “glycan array binding signal (z-score)” value (Fuc(a1-2)[Gal(a1-3)]Gal) was -0.256. The “glycan array binding signal (z-score)” value [4] was -0.413, the “glycan array binding signal (z-score)” value [5] was 4.37 and the “glycan array binding signal (z-score)” value [6] was 3.47. The “glycan array binding signal (z-score)” value [7] was 2.02, the “glycan array binding signal (z-score)” value [8] was 6.33 and the “glycan array binding signal (z-score)” value [9] was 2.94. For the same binder, the “glycan array binding signal (z-score)” value [10] was 3.2, the “glycan array binding signal (z-score)” value [11] was 3.52 and the “glycan array binding signal (z-score)” value [12] was -0.564. The “glycan array binding signal (z-score)” value (Gal(a1-4)GlcNAc) was -0.387, the “glycan array binding signal (z-score)” value (Gal(b1-2)Gal) was 0.163 and the “glycan array binding signal (z-score)” value (Gal(b1-3)GalNAc) was -0.149. The “glycan array binding signal (z-score)” value [13] was -0.132, the “glycan array binding signal (z-score)” value [14] was -0.368 and the “glycan array binding signal (z-score)” value [15] was -0.314. The “glycan array binding signal (z-score)” value (Gal(b1-4)Glc) was -0.056, the “glycan array binding signal (z-score)” value [16] was -0.38 and the “glycan array binding signal (z-score)” value [17] was -0.402. For the same binder, the “glycan array binding signal (z-score)” value [18] was -0.301, the “glycan array binding signal (z-score)” value [19] was -0.21 and the “glycan array binding signal (z-score)” value (Gal3S(b1-4)GlcNAc) was -0.024. The “glycan array binding signal (z-score)” value (Gal4S(b1-4)GlcNAc) was -0.358, the “glycan array binding signal (z-score)” value (GalNAc(a1-3)Gal) was 2.5 and the “glycan array binding signal (z-score)” value (GalNAc(a1-3)GalNAc) was 3.35.
